From PubChem BioAssay (Tox21)
Several values for one entry are separate records, joined by “and”; a condition that tells them apart may be missing. Equal entries are not always repeated. Records with an inconclusive call do not appear. A call without a number means that no potency is given here. The source holds several records for some structures; these can differ, active in one and inactive in another. Activity calls are given as the source filed them. Calls come from the whole dose curve; as a rule, active = well fitted inhibition curve with a large enough effect in the repeat runs; inconclusive = weak or mixed curves; inactive = no such curve, though single readings can be large or run the other way.

Biological target: Cytochrome P450 2D6 (Homo sapiens) (UniProt P10635)
Sequence (P10635 whole entry, looked up): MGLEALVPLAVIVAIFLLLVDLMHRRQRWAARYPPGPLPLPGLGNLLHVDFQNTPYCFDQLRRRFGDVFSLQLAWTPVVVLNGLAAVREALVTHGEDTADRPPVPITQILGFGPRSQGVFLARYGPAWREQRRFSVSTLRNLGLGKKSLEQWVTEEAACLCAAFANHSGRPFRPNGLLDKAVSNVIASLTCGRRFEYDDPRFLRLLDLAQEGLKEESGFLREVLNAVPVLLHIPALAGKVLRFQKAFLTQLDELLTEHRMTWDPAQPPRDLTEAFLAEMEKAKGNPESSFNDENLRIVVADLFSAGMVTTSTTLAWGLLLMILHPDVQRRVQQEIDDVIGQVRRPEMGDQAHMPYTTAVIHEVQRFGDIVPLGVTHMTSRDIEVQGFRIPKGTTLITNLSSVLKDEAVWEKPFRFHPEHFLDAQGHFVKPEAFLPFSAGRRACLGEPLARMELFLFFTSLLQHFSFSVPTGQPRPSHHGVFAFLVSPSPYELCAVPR
Assay: Cytochrome P450 Family 2 Subfamily D Member 6 (CYP2D6) small molecule antagonists: luciferase reporter qHTS assay (AID 1671196); note: nearly all actives have a fitted effect of over 50% in size
Conditions: P450-Glo CYP2D6 enzyme assay, luciferin luminescence, 1 h; series mostly up to 115 µM
In short: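 CYP2D6 activity was followed as luminescence from its luciferin product after a 1 h NADPH-driven reaction at room temperature. Enzyme-substrate mix and compound were pre-incubated for 10 min, and the signal was read 20 min after adding detection reagent.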
Potency is the fitted concentration of half-maximal effect.

Structure (SMILES) | Potency
CCO[Si](CCC1CCC2OC2C1)(OCC)OCC (stereo not given) | inactive
CC(=O)c1ccccc1O | inactive
COc1ccc2c(c1)c(CC(=O)OCC(=O)O)c(C)n2C(=O)c1ccc(Cl)cc1 | inactive
Cc1c(O)cccc1O | inactive
COC(=O)c1c(Cl)c(Cl)c(C(=O)OC)c(Cl)c1Cl | inactive and 31.7 µM (active)
CC/C=C\CC/C=C/C(OCC)OCC | inactive
CCCN(CCC)CCc1cccc2c1CC(=O)N2 | 0.977 µM (active)
C[C@H](NC(CCc1ccccc1)C(=O)O)C(=O)N1CCC[C@H]1C(=O)O (stereo not given in full) | inactive
CC(=O)CC(C)(C)C1CCCCC1 | inactive
NC(=O)c1ccc([N+](=O)[O-])cc1 | inactive
C=CCCCCCCCCC=O | inactive
COC(=O)c1cc(C(=O)OC)cc(S(=O)(=O)O)c1 | inactive
CCc1ccc(O)c(OC)c1 | inactive
CO[C@]12C[C@@H](COC(=O)c3cncc(Br)c3)CN(C)[C@@H]1Cc1cn(C)c3cccc2c13 | 0.0692 µM (active)
COC(=O)NN | inactive
Nc1c[n+](N2CCOCC2)no1 | inactive
CC(=O)OCC(=O)[C@@]1(O)CC[C@H]2[C@@H]3CCC4=CC(=O)CC[C@]4(C)[C@H]3C(=O)C[C@@]21C | 2.45 µM (active)
CCCCCCCCCCCCCC=O | 2.78 µM (active)
OC1CCCCC1c1ccccc1 (stereo not given) | inactive
O=C(O)CCCl | inactive
C/C=C(\C)C#N | inactive
CC(C)(O)C(=O)c1ccccc1 | inactive
C=COCC1CCC(CO)CC1 (stereo not given) | inactive
C=C1CC[C@H]2C[C@@H]1C2(C)C | inactive
OCCOc1ccc(OCCO)cc1 | inactive
COC(=O)CCSCCC(=O)OC | inactive
O=[N+]([O-])c1ccc(F)cc1F | inactive
CC(=O)Nc1ccc(S(N)(=O)=O)cc1 | inactive
N=C(N)c1ccc(OCCCOc2ccc(C(=N)N)cc2)cc1 | inactive
CN1N=C(C(N)=O)CCC1=O | inactive

Biological target: Cytochrome P450 2C19 (Homo sapiens) (UniProt P33261)
Sequence (P33261 whole entry, looked up): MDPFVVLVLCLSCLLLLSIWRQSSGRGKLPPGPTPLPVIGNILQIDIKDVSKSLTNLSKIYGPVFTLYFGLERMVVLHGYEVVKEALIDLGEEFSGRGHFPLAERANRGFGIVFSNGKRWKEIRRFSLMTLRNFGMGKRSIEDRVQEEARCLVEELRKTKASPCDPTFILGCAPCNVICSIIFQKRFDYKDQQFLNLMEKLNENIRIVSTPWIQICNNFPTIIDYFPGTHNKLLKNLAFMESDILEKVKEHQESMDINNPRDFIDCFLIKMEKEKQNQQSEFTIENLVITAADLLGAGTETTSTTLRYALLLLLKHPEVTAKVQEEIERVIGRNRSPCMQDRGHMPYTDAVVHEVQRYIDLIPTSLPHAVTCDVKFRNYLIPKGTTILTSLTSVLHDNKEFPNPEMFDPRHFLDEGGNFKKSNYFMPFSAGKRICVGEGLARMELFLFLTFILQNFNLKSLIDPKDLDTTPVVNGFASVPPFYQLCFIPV
Assay: Cytochrome P450 Family 2 Subfamily C Member 19 (CYP2C19) small molecule antagonists: luciferase reporter qHTS assay (AID 1671197); note: nearly all actives have a fitted effect of over 65% in size
Conditions: P450-Glo CYP2C19 enzyme, luciferin luminescence, 1 h; series mostly up to 52.9 µM
In short: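 CYP2C19 P450-Glo, 1536-well qHTS. Cpd + enzyme/proluciferin substrate 10 min RT; + NADPH regen, 37C 1 h; stop with luciferin detection reagent, 20 min RT, luminescence (RLU). Pos ctrl ketoconazole.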

Structure (SMILES) | Potency | activity change, negative = inhibition
CCO[Si](CCC1CCC2OC2C1)(OCC)OCC (stereo not given) | inactive | 
CC(=O)c1ccccc1O | inactive | 
O=Cc1cccc([N+](=O)[O-])c1 | inactive | 
COc1ccc2c(c1)c(CC(=O)OCC(=O)O)c(C)n2C(=O)c1ccc(Cl)cc1 | inactive | 
CCCCCCCCS(=O)(=O)Cl | inactive | 
Nc1c2c(nc3ccccc13)CCCC2O (stereo not given) | inactive | 
COC(=O)c1c(Cl)c(Cl)c(C(=O)OC)c(Cl)c1Cl | 28.3 µM (active) and 15.9 µM (active) | 
CC/C=C\CC/C=C/C(OCC)OCC | 56.4 µM (active) | 
CCCN(CCC)CCc1cccc2c1CC(=O)N2 | inactive | 
C[C@H](NC(CCc1ccccc1)C(=O)O)C(=O)N1CCC[C@H]1C(=O)O (stereo not given in full) | inactive | 
CC(=O)CC(C)(C)C1CCCCC1 | inactive | 
NC(=O)c1ccc([N+](=O)[O-])cc1 | 79.3 µM (active) | 
C=CCCCCCCCCC=O | 79.6 µM (active) | 
COC(=O)c1cc(C(=O)OC)cc(S(=O)(=O)O)c1 | inactive | 
CO[C@]12C[C@@H](COC(=O)c3cncc(Br)c3)CN(C)[C@@H]1Cc1cn(C)c3cccc2c13 | 2.45 µM (active) | 
CS(=O)(=O)O | inactive | 

Structure (SMILES) | Potency | activity change, negative = inhibition
Nc1c[n+](N2CCOCC2)no1 | inactive | 
CC(=O)OCC(=O)[C@@]1(O)CC[C@H]2[C@@H]3CCC4=CC(=O)CC[C@]4(C)[C@H]3C(=O)C[C@@]21C | inactive | 
CCCCCCCCCCCCCC=O |  | -12.1% [at 10.5 µM] (inactive)
OC1CCCCC1c1ccccc1 (stereo not given) | 79.6 µM (active) | 
O=C(O)CCCl | inactive | 
C/C=C(\C)C#N | 78.4 µM (active) | 
CC(C)(O)C(=O)c1ccccc1 | 39.9 µM (active) | 
C=COCC1CCC(CO)CC1 (stereo not given) | inactive | 
C=C1CC[C@H]2C[C@@H]1C2(C)C | inactive | 
OCCOc1ccc(OCCO)cc1 | inactive | 
COC(=O)CCSCCC(=O)OC | inactive | 
O=[N+]([O-])c1ccc(F)cc1F | inactive | 
N=C(N)c1ccc(OCCCOc2ccc(C(=N)N)cc2)cc1 | inactive | 
O=C(O)c1ccccc1OP(=O)(O)O | inactive | 
CN1N=C(C(N)=O)CCC1=O | inactive | 

Biological target: Cytochrome P450 2C9 (Homo sapiens) (UniProt P11712)
Sequence (P11712 whole entry, looked up): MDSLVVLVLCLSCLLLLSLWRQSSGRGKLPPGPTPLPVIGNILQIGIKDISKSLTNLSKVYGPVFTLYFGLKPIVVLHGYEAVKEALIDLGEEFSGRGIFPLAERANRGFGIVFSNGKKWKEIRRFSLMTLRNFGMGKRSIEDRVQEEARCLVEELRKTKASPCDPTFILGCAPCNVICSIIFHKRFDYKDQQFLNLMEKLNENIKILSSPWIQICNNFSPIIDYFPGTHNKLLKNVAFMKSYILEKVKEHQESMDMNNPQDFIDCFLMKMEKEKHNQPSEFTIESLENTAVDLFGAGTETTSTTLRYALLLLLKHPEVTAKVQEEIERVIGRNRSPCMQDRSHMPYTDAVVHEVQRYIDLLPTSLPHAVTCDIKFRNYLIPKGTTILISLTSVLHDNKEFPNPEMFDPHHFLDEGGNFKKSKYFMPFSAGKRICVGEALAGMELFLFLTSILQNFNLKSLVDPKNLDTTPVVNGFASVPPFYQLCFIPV
Assay: Cytochrome P450 Family 2 Subfamily C Member 9 (CYP2C9) small molecule antagonists: luciferase reporter qHTS assay (AID 1671198); note: nearly all actives have a fitted effect of over 50% in size
Conditions: P450-Glo CYP2C9 enzyme assay, luciferin luminescence; series mostly up to 115 µM
In short: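 Enzyme-substrate mix preincubated with compound 10 min at room temperature; reaction started with NADPH regeneration solution, 1 h 37C. Luminescent luciferin product read after 20 min detection reagent.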

Structure (SMILES) | Potency | activity change, negative = inhibition
CCO[Si](CCC1CCC2OC2C1)(OCC)OCC (stereo not given) | inactive | 
O=Cc1cccc([N+](=O)[O-])c1 | inactive | 
CCCCCCCCS(=O)(=O)Cl | 32 µM (active) | 
Nc1c2c(nc3ccccc13)CCCC2O (stereo not given) | inactive | 
COC(=O)c1c(Cl)c(Cl)c(C(=O)OC)c(Cl)c1Cl | inactive | 
CC/C=C\CC/C=C/C(OCC)OCC | 35.6 µM (active) | 
CCCN(CCC)CCc1cccc2c1CC(=O)N2 | inactive | 
C[C@H](NC(CCc1ccccc1)C(=O)O)C(=O)N1CCC[C@H]1C(=O)O (stereo not given in full) | inactive | 
CC(=O)CC(C)(C)C1CCCCC1 | inactive | 
C=CCCCCCCCCC=O | 31.7 µM (active) | 
COC(=O)c1cc(C(=O)OC)cc(S(=O)(=O)O)c1 | inactive | 
CCc1ccc(O)c(OC)c1 | inactive | 
CO[C@]12C[C@@H](COC(=O)c3cncc(Br)c3)CN(C)[C@@H]1Cc1cn(C)c3cccc2c13 | inactive | 
CS(=O)(=O)O | inactive | 
COC(=O)NN | inactive | 
CCCCCCCCCCCCCC=O |  | -9.33% [at 10.5 µM] (inactive)
O=C(O)CCCl | inactive | 
CC(C)(O)C(=O)c1ccccc1 | inactive | 
OCCOc1ccc(OCCO)cc1 | inactive | 
COC(=O)CCSCCC(=O)OC | inactive | 
O=[N+]([O-])c1ccc(F)cc1F | inactive | 
CC(=O)Nc1ccc(S(N)(=O)=O)cc1 | inactive | 
O=C(O)c1ccccc1OP(=O)(O)O | inactive | 
CN1N=C(C(N)=O)CCC1=O | inactive | 
